These results are taken from PubChem BioAssay (NCATS).

The subject of assay [1] is TAB113. Kind of assay: qHTS profiling for inhibitors of Plasmodium falciparum proliferation (AID 504749). Further: potency means the concentration at half of the fitted maximal effect. The note with it: P. falciparum in erythrocytes, SYBR Green DNA, 72 h; series mostly up to 28.7 µM. A digest of the protocol:
(§1)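 Each compound contacts P. falciparum-infected red blood cells for 72 h at 37 C; lysis buffer (Tris, EDTA, saponin, Triton X, SYBR Green I) is added and fluorescence measured next morning; values normalized to controls.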
On the technique in general: In qHTS, concentration-response curves come from the screen itself.

The subject of assay [2] is TAB165. The assay is described as above. The note with it: P. falciparum in erythrocytes, SYBR Green DNA, 72 h; series mostly up to 28.7 µM. In a few lines:
as §1

For assay [3], the system named is W2. Described as above. The note with it: P. falciparum in erythrocytes, SYBR Green DNA, 72 h; series mostly up to 28.7 µM. A digest of the protocol:
as §1

Assay [4] concerns CRL-7250. The assay is described as follows: Cytotoxic Profiling of Annotated Libraries Using Quantitative High-Throughput Screening (AID 1296008). Further: potency means the concentration at half of the fitted maximal effect. On max response: on the % scale 0 is the no-effect control and ±100 the full control effect. The note with it: Five cell lines viability, CellTiter-Glo ATP luminescence, 48-72 h; max response: stronger effect = lower value. In a few lines:
(§2)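 Cells exposed to compounds for 48 or 72 hr at 37 degrees Celsius. Viability read as ATP-coupled luminescence with CellTiter-Glo after 10 min at room temperature.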

Assay [5] relates to HEK293. The description is as above. The note with it: Five cell lines viability, CellTiter-Glo ATP luminescence, 48-72 h; max response: stronger effect = lower value. In a few lines: as §2
Background: In ATP-based viability assays light output follows the ATP content of the culture.

For assay [6], the system named is HaCat. Described as above. The note with it: Five cell lines viability, CellTiter-Glo ATP luminescence, 48-72 h; max response: stronger effect = lower value. In a few lines:
as §2

For assay [7], the system named is KB-3-1. The description is as above. The note with it: Five cell lines viability, CellTiter-Glo ATP luminescence, 48-72 h; max response: stronger effect = lower value. In a few lines:
as §2

Assay [8] deals with NIH3T3. Described as above. The note with it: Five cell lines viability, CellTiter-Glo ATP luminescence, 48-72 h; max response: stronger effect = lower value. In a few lines: as §2
For assay [9], the system named is HACAT. The assay is described as follows: qHTS assay to identify novel small-molecules to repurpose for Merkel cell carcinoma treatment (AID 1296009). The note with it: MCC and control cell lines, CellTiter-Glo viability, 72 h; at 44.8 µM (top of the series) unless noted. In a few lines: (§3)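 Dose-response viability screen; 72 hr exposure at 37 degree celsius; CellTiter-Glo added, 10 min room temperature, luminescence read; RLUs scaled between no-cell and DMSO wells.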

Assay [10] has as its system HEK293T. The description is as above. The note with it: MCC and control cell lines, CellTiter-Glo viability, 72 h; at 44.8 µM (top of the series) unless noted. A digest of the protocol: as §3

SMILES strings stand for the structures. “And” between values parts separate entries of the source, which are not always exact repeats. Equal entries are not always repeated. Records with an inconclusive call do not appear. Some structures have more than one record in an assay (separate samples or runs), and their calls can disagree. Values without a mark were called inactive. The source made the active and inactive calls. The call rests on the fitted dose curve; in most records, active means well fitted inhibition curve with a large enough effect; inconclusive means small, poorly fitted or top-dose-only effect; inactive means flat fitted curve, though single readings scatter. Non-standard residues stand in square brackets, D forms with d. Residues, ends and D or L forms follow the SMILES beside them. *: point of attachment. Sta = CC(C)C[C@H](N)[C@@H](O)CC(=O)O; Isovaleryl = CC(C)CC(=O)*
Further: nearly all actives have a fitted effect of over 60% in size.

For the compound `CN(C)c1ccc2nc3ccc(=[N+](C)C)cc-3sc2c1`, the Potency in assay [1] was 0.0501 µM (active); in assay [2], 0.0708 µM (active); in [3], 0.0478 µM (active); in assay [4], 11.8 µM (active) and 23.7 µM (active); in assay [5], 1.66 µM (active) and 1.33 µM (active); in assay [6] it was 3.72 µM (active) and 10.6 µM (active). Also, the Potency in assay [7] is 2.09 µM (active) and 6.51 µM (active); in assay [8], 5.26 µM (active) and 3.35 µM (active).
Turning to `CC(C)CC(=O)N[C@H](C(=O)N[C@H](C(=O)N[C@@H](CC(C)C)[C@@H](O)CC(=O)N[C@@H](C)C(=O)N[C@@H](CC(C)C)[C@@H](O)CC(=O)O)C(C)C)C(C)C` (Isovaleryl-VV[Sta]A[Sta]-OH), the max response in [4] was 0.655%; in assay [5], -5.42%; in assay [7], 15.7% and 7.23%; in assay [8], 0.118%.
As for `CN(C)CCc1c[nH]c2ccc(Cn3cncn3)cc12`, the Potency result in assay [1] and in assay [2] was “inactive” in each case. The values for the Potency in [4] and in assay [5] were 1.32 µM (active) and 0.743 µM (active), respectively. Further, in assay [7], the max response is 8.57%. For the same compound, the result in assay [7] was inactive.
For `Cc1cc(C2CCCCC2)n(O)c(=O)c1`, the Potency in assay [2] was 3.16 µM (active); in assay [3] it was 3.61 µM (active); in assay [4], 3.35 µM (active) and 2.96 µM (active); in assay [5], 5.9 µM (active); in [6] it was 23.7 µM (active) and 20.9 µM (active); in [8], 3.76 µM (active) and 14.8 µM (active).
As for `CC(C)c1nc(CN(C)C(=O)N[C@H](C(=O)N[C@@H](Cc2ccccc2)C[C@H](O)[C@H](Cc2ccccc2)NC(=O)OCc2cncs2)C(C)C)cs1`, the max response was -16.9% and 0.649% and -2.4% in assay [4]; -41.4% and 3.85% in assay [6]; -19.1% and 3.76% in assay [8]. In addition, the compound was called inactive in assay [6], in assay [8] and in assay [9].
Take `O=C(O)c1cc(=O)c2c(OCC(O)COc3cccc4oc(C(=O)O)cc(=O)c34)cccc2o1`: the Potency result in [1], in assay [2] and in assay [3] was “inactive” each time.
`O=C1CCc2ccc(OCCCCN3CCN(c4cccc(Cl)c4Cl)CC3)cc2N1`: the Potency in [3] is 9.53 µM (active); in assay [5] it was 16.8 µM (active). The call in assay [6] and in assay [9] was inactive. Moreover, the figures for the max response in assay [7] and in [8] were -20.7% and -18.1%, respectively.
For the compound `C[C@H](Cc1ccc(O)c(O)c1)[C@@H](C)Cc1ccc(O)c(O)c1`, the compound was called inactive in assay [6] and in assay [9]. In addition, the max response in assay [7] is -9.31% and -6.61%; in assay [8], -21.7%.
For the compound `C=C(c1ccc(C(=O)O)cc1)c1cc2c(cc1C)C(C)(C)CCC2(C)C`, the Potency result in assay [1] and in assay [2] was “inactive” each time.
Consider `CC1(C)C(=O)N(CCN2CCC(C(=O)c3ccc(F)cc3)CC2)c2ccccc21`, for which the figures for the max response in assay [4], in [6] and in assay [8] were 0.499%, -16.9% and -5.82%, respectively. Further, the call in [5] and in assay [10] was inactive.
Regarding `CN1C(C(=O)Nc2ccccn2)=C(O)c2sccc2S1(=O)=O`, the Potency entry in [1], in assay [2] and in assay [3] was “inactive” in each case.
For the compound `Cc1cccc(C)c1OCC(=O)N[C@@H](Cc1ccccc1)[C@@H](O)C[C@H](Cc1ccccc1)NC(=O)[C@H](C(C)C)N1CCCNC1=O`, the Potency in [1] is 1.78 µM (active); in assay [2], 1 µM (active); in assay [3], 1.69 µM (active).
Consider `Nc1nc(Cl)nc2c1ncn2[C@H]1C[C@H](O)[C@@H](CO)O1`, for which the Potency entry in assay [1] and in assay [2] was “inactive” throughout. The Potency in assay [5] was 2.35 µM (active); in assay [6], 1.32 µM (active); in [8], 935 nM (active).
On to `O=C1c2ccccc2-c2n[nH]c3cccc1c23`, for which the Potency entry in assay [1] and in [2] was “inactive” throughout.
Regarding `Cc1cc(Cl)ccc1OCCCC(=O)NO`, the max response in [4] is -2.51%; in assay [6] it was 3.7%. Further, the compound was called inactive in assay [7].
Consider `Nc1ccn([C@@H]2O[C@H](CO)[C@@H](O)C2O)c(=O)n1` (some centres not stated), for which the Potency result in [1] and in [2] was “inactive” in each case. The compound was called inactive in assay [4], in [5], in [6], in [8], in assay [9] and in assay [10].
`CC(=O)O[C@H]1C(=O)[C@@]2(C)C([C@H](OC(=O)c3ccccc3)[C@]3(O)C[C@H](OC(=O)[C@H](O)[C@@H](NC(=O)c4ccccc4)c4ccccc4)C(C)=C1C3(C)C)[C@]1(OC(C)=O)CO[C@@H]1C[C@@H]2O` (some centres not stated): the Potency in assay [5] is 0.0057 µM (active); in assay [7] it was 1 nM (active) and 7.2 nM (active); in assay [8] it was 5.9 nM (active) and 36 nM (active). For the same compound, the max response in assay [5] was -90.8%.
`O=C(CS(=O)Cc1ccco1)NCC=CCOc1cc(CN2CCCCC2)ccn1` (configuration not stated): the Potency entry in [1], in assay [2] and in [3] was “inactive” throughout. Also, the result in [4] and in assay [8] was inactive. Also, the max response in [5] is -11.3%; in assay [6], 0.787%.
For the compound `Cc1cc(O)c2c(c1)C(=O)c1cc(O)cc(O)c1C2=O`, the outcome in [4] was inactive. The results for the max response in assay [6] and in [8] were -5.49% and 0.664%, respectively.
As to `CN(C)C(=O)[C@H](O)[C@H](Cc1ccccc1)NC(=O)c1cc2cc(Cl)ccc2[nH]1`, the outcome in assay [4], in assay [6], in assay [7], in assay [8] and in assay [9] was inactive. The values for the max response in assay [6], in assay [7] and in assay [8] were -6.71%, -0.73% and -4.58%, respectively.
With `Cc1cccc(C#Cc2ccccc2)n1`, the max response in assay [6] is -25.8%; in [7] it was 9.05%; in [8], -0.211%.
In the case of `CCc1nc(N)nc(N)c1-c1ccc(Cl)cc1`, in assay [1], the Potency result is “inactive”. In addition, the Potency in assay [2] was 0.178 µM (active); in [5] it was 6.68 µM (active) and 18.7 µM (active); in assay [8], 8.41 µM (active) and 9.35 µM (active). The max response in assay [4] is -18.3%; in assay [6] it was 3.72%.
As to `CCCCCCCCOc1ccccc1C(=O)Nc1ccc(C(=O)OCC[N+](C)(CC)CC)cc1`, the figures for the Potency in assay [1], in [2] and in assay [3] were 10 µM (active), 6.31 µM (active) and 6.75 µM (active), respectively. In addition, the max response in assay [4] was -18.9% and -13.2%; in assay [6], -9.66%; in [7] it was 3.44%; in [8], -11.9% and 2.27%.
